A selection: hits, their analogues and other compounds. The true share with any hit is near 12%.
JMJD2A Tudor inh: blocks the human JMJD2A Tudor domain; O75164; 390,000 tested, 4.4% active; Potency, µM (top dose mostly 114 µM), for inactives: at the top dose activity change, negative = inhibition, hits mostly inhibitors; AlphaScreen JMJD2A-Tudor / H3K4me3 peptide binding; also: % is scaled to controls: 0 for no effect and ±100 for the full control effect; nearly all actives have a fitted effect of over 50% in size
BAZ2B block: blocks human BAZ2B | Q9UIF8 | AlphaScreen BAZ2B-H3K14Ac peptide displacement | Potency, µM (doses to about 114 µM), without a hit: at the highest dose activity change, negative = inhibition, actives largely listed as inhibitors | 360,000 tested, 4.4% active | AID 504333; also: % is scaled to controls: 0 for no effect and ±100 for the full control effect; nearly all actives have a fitted effect of over 60% in size
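AlphaScreen displacement of biotin-H3(5-23)K14Ac peptide (50 nM final) from BAZ2B (50 nM final) in PBS pH 7.4, 0.01% Tween-20; complex preformed 30 min RT, then compounds (top 110 uM) 30 min RT, beads 20 min dark.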
Sfp PPTase inh: blocks B. subtilis Sfp PPTase activity; Q9F4F7; Biochemical Sfp PPTase activity, qHTS; Potency, µM, inactives show largest response in the series, negative = inhibition, usual class: inhibitors; 310,000 tested, 3.5% active; AID 1490;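 also: the enzyme is Sfp with the accession as filed and its product quenches rhodamine fluorescence; 0% = enzyme reaction without inhibitor and -100% = no enzyme wells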
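Compounds were incubated with enzyme (final 15 nM) for 15 min at room temperature before substrate addition started the reaction. Fluorescence at 525 nm excitation, 598 nm emission was recorded immediately and after 30 minutes.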
G9a inh: G9a (human) methyltransferase inhibition. Q96KQ7. Potency, µM (doses to about 102 µM), for the others: top-dose activity, negative = inhibition, actives largely listed as inhibitors. G9a H3K9 monomethylation, AlphaScreen, 2 h. 350,000 tested, 8.8% active. AID 504332; also: % is scaled to controls: 0 for no effect and ±100 for the full control effect; nearly all actives have a fitted effect of over 75% in size
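AlphaScreen read-out: biotin-H3K9 peptide (500 nM) methylation by 20 nM enzyme with 20 uM SAM, 2 h at room temperature after 15 min compound preincubation; anti-monomethyl H3K9 antibody plus donor/acceptor beads, 10 min dark.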
HP1b binding inh: HP1-beta chromodomain-methylated histone interaction inhibition. 390,000 tested, 0.56% active. Potency, µM (top dose mostly 114 µM), inactives show top-dose activity change, negative = inhibition, actives largely listed as inhibitors. P83916. AID 540317. AlphaScreen HP1-beta / biotin-H3K9me3 peptide binding; also: nearly all actives have a fitted effect of over 70% in size
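HP1-beta protein (50 nM final) preincubated 30 min at room temperature with biotinylated H3(1-18)K9me3 peptide (50 nM) in PBS pH 7.4, 0.01% Tween-20, then compound added for 30 min. AlphaScreen streptavidin donor/nickel chelate acceptor beads (10 ug/mL final), 30 min dark, luminescence read.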
PLK1 PBD block: inhibitors of human PLK1 polo-box domain binding. P53350. Plk1 PBD binding of FITC phosphopeptide, fluorescence polarization. Potency, µM, for inactives: max response, negative = inhibition, usual class: inhibitors. 360,000 tested, 2.8% active; also: series mostly up to about 57 µM; % is scaled to controls: 0 for no effect and ±100 for the full control effect; nearly all actives have a fitted effect of over 65% in size
* hit, by the source's call; ? = inconclusive; nt = no result given; [ ] = another dose, or the depositor's remark. Calls follow the shape of the dose curve; as a rule, active = well fitted curve in the direction sought with a large enough effect; inconclusive = small, poorly fitted or top-dose-only effect, or another doubt; inactive = no such curve, though single readings can be large; an effect the other way counts as inactive or inconclusive. Potency is read from the fitted curve at half-maximal effect.

SMILES	JMJD2A Tudor inh	BAZ2B block	Sfp PPTase inh	G9a inh	HP1b binding inh	PLK1 PBD block
Cc1ccccc1S(=O)(=O)Cc1ccc(C(=O)NCc2ccccc2)o1	-19%	-2%	-1%	24%	43%	-14%
CCOC(=O)c1[nH]c2c(c1Cc1ccccc1)C(=O)CC(c1ccc(OC)cc1)C2 (stereo not given)	-26%	-22%	nt	-2%[59 µM]	16%	nt
CCN(CC)CCN(C(=O)c1ccco1)c1nc2ccc(Br)cc2s1	-9%	-2%	nt	-6%[59 µM]	36%	nt
C#CCOCCOCCOCCNc1nc(N2CCN(C(=O)[C@H](CCCN=C(N)N)n3cc(C(N)[C@@H](C)CC)nn3)CC2)nc(N2CCN(C(=O)[C@H](CCC(=O)O)n3cc([C@@H](N)CCCCN)nn3)CC2)n1 (stereo not given in full)	89µM*	nt	nt	nt	17%	-1%
Clc1ccc(CN2CCCCCCC2)cc1Cl	28µM*	-12%	-25%	?	-38%	-3%
CNC(=O)c1c(NC(=O)/C=C/c2ccccc2)sc2c1CCC2	-29%	-20%	nt	-12%[59 µM]	1%[57 µM]	nt
Cc1ccc(-n2c(C)cc(/C=C3/SC(=O)N(CC(=O)N4CCOCC4)C3=O)c2C)nc1	-2%	-3%	-13%	nt	44%	-4%
CCCC[C@]12Cc3cc(C#N)ccc3C(O1)c1c(cc(-c3ccccc3)oc1=O)O2	nt	6%[22.9 µM]	3%	nt	nt	nt
Cc1ccccc1CN1CCNC(=O)C1CC(=O)O (stereo not given)	-8%	-2%	1%	14µM*	20%	-9%
COc1ccc(NC(=O)N(C)C[C@H]2Oc3c(NS(=O)(=O)c4cccs4)cccc3C(=O)N([C@@H](C)CO)C[C@@H]2C)cc1	-4%	nt	nt	nt	34%	-15%
CCCCc1ccc(N=N/C(C(=O)Nc2ccc(NC(C)=O)cc2OC)=C(/C)O)cc1	?	?	-14%	35µM*	-20%	-7%
COc1ccc(S(=O)(=O)Nc2c(C(=O)O)[nH]c3ccccc23)c(OC)c1	?	?	13%	40µM*	9%	-11%
CCN(CC)c1ccc(NC(=O)Nc2ccccc2)cc1	?	?	-5%	8.9µM*	?	-3%
O=C(NCc1ccncc1)c1cc2ccccc2nc1Cl	-12%	-17%	11%	45µM*	16%	-7%
CN(C(=O)c1cccc(NC(=O)Cc2ccc(NC(=O)C3CCN(S(=O)(=O)c4cccc([N+](=O)[O-])c4)CC3)cc2)c1)C1CCCCC1	-10%	nt	nt	nt	35%	-16%
Cc1noc(C)c1S(=O)(=O)N(CC(=O)NCCc1ccc(Cl)cc1)c1ccc(C(C)C)cc1	0%	nt	nt	1µM*	58%	nt
COC(=O)c1cc(N2C(=O)C3C(C2=O)C2(C)C=CC3(C)O2)ccc1Cl (stereo not given)	nt	?	7.9µM*	?	nt	nt
Cc1cc(C(=O)CSc2nc3ccccc3[nH]2)c(C)n1C	56µM*	?	-90%	?	?	-19%
Cc1cc(C)n2cc(CSc3nnnn3-c3ccc(Cl)cc3)nc2n1	-20%	2%	?	40µM*	22%	-18%
O=C(O)COc1ccccc1/C=N/NC(=O)c1ccc2c(c1)OCCO2	-17%	-31%	-1%	35%	28%	0%
CC(=O)c1ccccc1C(=O)N1CCCC(CNC(=O)c2ccccc2Cl)C1 (stereo not given)	28µM*	-5%	17%	16%	13%	27µM*
COC1C=CO[C@@]2(C)Oc3c(C)c(O)c4c(O)c(c(C=NN5CCN(C)CC5)c(O)c4c3C2=O)NC(=O)/C(C)=C\C=CC(C)C(O)[C@@H](C)C(O)C(C)[C@H](OC(C)=O)C1C (stereo not given in full)	nt	nt	-22%	?	nt	nt
COc1ccc(C2=C(CC(=O)O)C(=O)CC2)cc1	-1%	5%	17%	-49%[59 µM]	20%	-18%
COc1ccc(CCN(C)CCC(=O)Nc2ccc(C)cc2)cc1OC	-28%	3%	2%	-50%[59 µM]	17%	-9%
CC(C)(C)OC(=O)NCCCNc1ncnc2ccc(-c3ccc4c(c3)OCO4)cc12	-25%	nt	nt	nt	nt	nt
COc1cc(O)c(NC(C)=O)c2nonc12	-35%	7%	35µM*	22µM*	21%	-16%
COc1ccc2oc(=O)cc(CN3CCN(C(=O)c4ccccc4)CC3)c2c1	-4%	-4%	nt	?	15%	nt
CCN1CCN(C(=O)c2cc(-c3ccc(Cl)s3)nc3ccccc23)CC1	-13%	-12%	-9%	nt	35%	-3%
COc1ccc(CCN(C)C2CCCN(C(=O)c3sccc3C)C2)cc1OC (stereo not given)	-14%	-3%	12%	-6%	19%	0%

Screening results from PubChem BioAssay.
